The list is not random: actives were taken first. Their share in the collection is about 4.8%.
USP2a block: blocks human ubiquitin-specific protease USP2a; USP2 core, Ub-CHOP2 coupled fluorogenic reporter, 485/531; Potency, µM (top dose mostly 38.3 µM), without a hit: at the highest dose activity change, negative = inhibition, usual class: inhibitors; 0.01% of 330,000 active;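 also: potency is read from the fitted curve at half-maximal effect; plate controls were DMSO wells for no effect and full inhibition by NEM control for full effect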
Target sequence (O75604 whole entry, looked up): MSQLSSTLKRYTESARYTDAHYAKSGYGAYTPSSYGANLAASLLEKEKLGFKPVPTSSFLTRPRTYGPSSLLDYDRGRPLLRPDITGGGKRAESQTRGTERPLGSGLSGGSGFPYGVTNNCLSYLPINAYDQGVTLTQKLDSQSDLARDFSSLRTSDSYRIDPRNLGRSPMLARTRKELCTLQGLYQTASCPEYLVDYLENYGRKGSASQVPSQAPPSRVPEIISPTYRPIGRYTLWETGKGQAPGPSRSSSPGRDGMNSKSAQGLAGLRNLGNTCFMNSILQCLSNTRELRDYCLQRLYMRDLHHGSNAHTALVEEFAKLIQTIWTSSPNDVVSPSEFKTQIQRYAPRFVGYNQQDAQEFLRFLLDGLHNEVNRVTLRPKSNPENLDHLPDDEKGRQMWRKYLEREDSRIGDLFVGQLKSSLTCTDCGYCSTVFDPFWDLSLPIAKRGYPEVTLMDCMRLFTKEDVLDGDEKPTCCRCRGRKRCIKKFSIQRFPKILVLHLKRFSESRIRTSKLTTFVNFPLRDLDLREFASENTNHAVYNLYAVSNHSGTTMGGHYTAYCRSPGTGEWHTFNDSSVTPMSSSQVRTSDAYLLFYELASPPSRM
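Deubiquitinase activity read as fluorescence (485/531 nm) after Ub-CHOP2 cleavage activates the enterokinase reporter on its substrate; USP2 core 10nM, Ub-CHOP2 and substrate 25nM each, 30min compound preincubation then 60min RT; data normalized to NEM, curves fitted.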
ATXN viability: reduces viability in counter-screen for ATXN expression inhibitors; S2 cells (HEK-293 line with an ATXN2-luciferase reporter) viability, CellTiter-Fluor protease fluorescence, 24 h; Potency, µM (doses to about 56.7 µM), actives largely listed as cytotoxic; 0.49% of 400,000 active; also: potency is read from the fitted curve at half-maximal effect; nearly all actives have a fitted effect of over 40% in size
USP1 inh: blocks the human USP1/UAF1 deubiquitinase complex; O94782; recombinant USP1/UAF1, Ub-Rhodamine cleavage fluorescence; Potency, µM (doses to about 57.1 µM), for the others: at the top dose activity change, negative = inhibition, hits mostly inhibitors; 0.23% of 390,000 active; also: potency is read from the fitted curve at half-maximal effect; % is scaled to controls: 0 for no effect and ±100 for the full control effect; nearly all actives have a fitted effect of over 60% in size
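USP1/UAF1 complex (1 nM) preincubated 15 min at room temperature with compound, then Ub-Rho substrate (150 nM final) added. Kinetic fluorescence at 480/540 nm over 6 reads at 60 s intervals; 50 mM HEPES pH 7.8, 0.5 mM EDTA, 0.1 mg/ml BSA, 1 mM TCEP, 0.01% Tween-20.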
IL1B secr inh: blocks inflammasome-driven IL-1 beta release; THP-1 LPS/ATP IL-1B secretion, AlphaLISA, 16 h; hits give low values; activity change, % at 57.5 µM; 4.7% of 360,000 active; AID 743279; in the data active = activity change below about -50%; inconclusive = mostly about -30% to -49%; also: % is scaled to controls: 0 for no effect and ±100 for the full control effect
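Secreted IL-1B measured by AlphaLISA bead assay after 16 h compound exposure of THP-1 cells; compounds (final up to 57.5 uM) added 1 h before LPS (250 ng/mL) and ATP (1.25 mM) stimulation; lower signal means less secretion.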
ATXN2 expr inh: inhibitors of ATXN2 expression; HEK-293 ATXN2-luciferase reporter, luminescence, 24 h; Potency, µM (series often up to 57 µM), inactives show at the top dose activity change, negative = inhibition, hits mostly inhibitors; 0.72% of 360,000 active; AID 1745845; also: potency is read from the fitted curve at half-maximal effect; % is scaled to controls: 0 for no effect and ±100 for the full control effect; nearly all actives have a fitted effect of over 55% in size
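ATXN2-luciferase reporter cells (luciferase flanked by upstream and downstream ATXN2 gene portions) were treated 24 h at 37 °C with compounds at up to 57 uM. SteadyGlo luminescence gave expression; GF-AFC fluorescence gave viability.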
* marks the source's active call; other numbers are inactive results; i = inactive; ? = inconclusive; . = no result given; [ ] = dose if it differs, or a comment. Unless noted, calls follow the shape of the dose curve; as a rule, active = well fitted curve in the direction sought with a large enough effect; inconclusive = small, poorly fitted or top-dose-only effect, or another doubt; inactive = no such curve, though single readings can be large; an effect the other way counts as inactive or inconclusive.

SMILES | USP2a block | ATXN viability | USP1 inh | IL1B secr inh | ATXN2 expr inh
Cc1cc(N2CCNCC2)nc2ccccc12 | 0% | i | -18% | -63* | ?
Cc1ccc(O)c(C(=O)c2cc(C(=O)NCCC(C)C)c(=O)n(CCC(C)C)c2)c1 | 8% | ? | -11% | -56* | -31%
CC(C)(O)/C=C/C(=O)C(C)(O)C1C(O)CC2(C)C3CC=C4C(C=C(O)C(=O)C4(C)C)C3(C)C(=O)CC12C (centres undefined) | . | 2.4µM* | -21% | -103* | ?
CCCCCN1C(=O)c2ccccc2[C@@]2(C(=O)OCC)Cc3cc(Cl)ccc3[C@@H]12 | . | ? | . | -50* | ?
CN(Cc1cccc(-c2ccncc2)c1)C(=O)Oc1ccccc1Cc1ccccc1 | . | 18µM* | . | 0 | ?
O=C1C=CC2C3C(=O)N(c4ccccc4)C(=O)C3C1N2Cc1ccccc1 (centres undefined) | . | 6µM* | -23% | -97* | ?
C=CCN1C(=O)NC(=O)/C(=C/C=C/c2ccccc2)C1=O | 0% | i | 1% | ? | -18%
O=C(O)CC1OCC=C2CN3CCC45C6=CC(=O)C(=O)C([N+](=O)[O-])=C6NC4C1C2CC35 (centres undefined) | 2% | i | 5µM* | 38 | -14%
Cc1[nH]ccc2c1[nH]c1cc(=O)ccc12 | 2% | i | -19% | -26 | -20%
O=c1oc2ccccc2c(O)c1C(c1ccc([N+](=O)[O-])cc1)c1c(O)c2ccccc2oc1=O | 3% | i | ? | -3 | -17%
CCc1c(C(=O)C(N)=O)c2c(OCC(=O)O)cccc2n1Cc1ccccc1 | . | . | . | . | -2%
CCN1/C(=C/C=C/C2=[N+](CC)c3ccccc3C2(C)C)C(C)(C)c2ccccc21 | . | 7.9µM* | 25µM* | -105* | .
CN1C(=O)C(=Cc2sc(=O)n(-c3ccccc3)c2N(C)C)C(=O)N(C)C1=O | 1% | ? | -25% | -97* | ?
CC(C)N(CCC(C(N)=O)(c1ccccc1)c1ccccn1)C(C)C (centres undefined) | 1% | i | -22% | 8 | 5%
COc1cc2c(cc1OC)CN(c1ccc([N+](=O)[O-])c(C(F)(F)F)c1)CC2 | -8% | i | -6% | -51* | -39%
CCC(C(N)=O)N1CCCC1=O (centres undefined) | . | i | . | . | 5%
O=C(c1ccccc1)C(CN1CCCC1)c1ccccc1 (centres undefined) | -1% | . | -10% | -104* | ?
CCOC(=O)[C@]12Cc3cc(N(C)C)ccc3[C@H]1N(Cc1ccccc1)C(=O)c1ccccc12 | . | ? | -24% | -8 | ?
C[C@@]12CC3CC(N)(C1)C[C@@](C)(C3)C2 | . | i | . | . | .
C=C1C(=O)O[C@@H]2C[C@@H](C)[C@@H]3C4OC4C(=O)[C@@]3(C)[C@@H](O)[C@H]12 (some centres undefined) | 2% | 3.5µM* | 1% | -113* | 3.2µM*
CCCCCCCSc1cc(OC)c(CCN(C)C)cc1OC | -12% | . | -21% | -100* | 22µM*
COc1ccc2c3c1O[C@H]1[C@@H](O)C=C[C@H]4[C@@H](C2)NCC[C@@]341 | . | i | . | . | .
COc1ccc2[nH]c3c(c2c1)CCN1C(=O)C(CC(=O)NCc2cccc(C(F)(F)F)c2)C[C@H](C(=O)N2CCCCC2)[C@@]31C (some centres undefined) | -6% | ? | ? | -53* | 0%
CCOC(=O)[C@]12Cc3cc(OC)ccc3[C@H]1N(C)C(=O)c1cc(OC)ccc12 | . | 14µM* | . | . | ?
CCCCCCCCCC(=O)O[C@H]1CC[C@H]2[C@@H]3CCC4=CC(=O)CC[C@@H]4[C@H]3CC[C@]12C | . | i | . | . | 3%
SMILES | USP2a block | ATXN viability | USP1 inh | IL1B secr inh | ATXN2 expr inh
CC[C@@H]1[C@@H](C)O[C@@](O)([C@@H](C)[C@H](O)[C@H](C)[C@H]2OC(=O)C=CC=C[C@@H](C)[C@@H]([C@@H](C)[C@@H](O)[C@H](C)[C@@]3(O)C[C@H](O[C@H]4C[C@H](O)[C@H](O)[C@H](C)O4)[C@H](CC)[C@@H](C)O3)OC(=O)C=CC=C[C@@H]2C)C[C@H]1O[C@H]1C[C@H](O)[C@H](O)[C@H](C)O1 | . | . | . | . | 0.97µM*
Cc1nnc2n1-c1sc(CCC(=O)N3CCOCC3)cc1C(c1ccccc1Cl)=NC2 | . | ? | . | . | -1%
[O-]c1ccccc1-[n+]1c(-c2ccccc2)cc(-c2ccccc2)cc1-c1ccccc1 | 1% | ? | -15% | -84* | ?
CC[C@H](C)C(=O)O[C@@H]1[C@H](O)[C@@H]2[C@H](CN3C[C@@H](C)CC[C@@H]3[C@@]2(C)O)[C@@H]2C[C@@]34O[C@@]5(O)[C@@H](OC(=O)[C@](C)(O)CC)CC[C@@]3(C)[C@H]5[C@H](OC(C)=O)[C@@H](OC(C)=O)[C@H]4[C@]12O | . | i | . | . | .
C/C=C(\CC)C(=O)NC(N)=O | . | i | . | . | .
O=C(C1CCN(S(=O)(=O)c2ccc(Br)s2)CC1)N1CCN(c2ccc(F)cc2)CC1 | . | ? | -32% | . | 6%
Cc1ccc(-n2cc(CNC(C)Cc3cnccn3)c(-c3cccc(C)c3)n2)cc1 (centres undefined) | -1% | ? | -17% | -76* | -8%
CSc1cccc(NC(=O)C2CCN(C(=O)c3cnn(-c4ccccc4)c3-n3cccc3)CC2)c1 | . | ? | -5% | . | ?
Cc1ccc(Cl)cc1NC(=O)N(Cc1ccc2c(c1)OCO2)C1CCN(Cc2ccccc2)CC1 | . | i | -4% | . | ?
CC12CC[C@H]3[C@@H](CCC4(O)C[C@H](O)CCC34/C=N/NC(=O)Cc3ccccc3)C1(O)CCC2C1=CC(=O)OC1 (some centres undefined) | -8% | i | -2% | -4 | ?
O=C(Cc1ccccc1)c1ccccn1 | . | ? | -5% | 0 | -20%
NCc1cccnc1 | . | i | . | . | 12%
Cc1ccc(C(=O)N[C@@H](C)CN2C3=NC[C@@H](Cc4ccccc4)N3C[C@H]2Cc2ccc(O)cc2)cc1Br | -1% | 25µM* | -10% | -20 | ?
Oc1ccc(C2NCc3ccccc3-n3cccc32)cc1Cl (centres undefined) | -3% | i | 0% | -13 | 0%
CCNCCNc1ccc([N+](=O)[O-])c2cccnc12 | 1% | ? | -25% | -61* | -37%
CN(C)C(=O)Oc1ccc(Br)cc1C(=O)Nc1ccc(F)c(Cl)c1 | 10% | ? | -22% | -59* | -1%
Cc1ccc([C@@H]2CC(=O)[C@@H]3CN(S(=O)(=O)c4ccccc4C)[C@H](c4ccc(Cl)cc4)C[C@@H]3N2S(=O)(=O)c2ccc(C)cc2)cc1 | . | ? | -26% | 49 | -8%
O=c1[nH]c2ccccc2n1C1CCNCC1 | . | i | . | . | 2%
O=C(c1cc(-c2cccc(Cl)c2)on1)N1CCOCC1 | 4% | i | ? | -7 | 22%
COc1ccc(-n2nnnc2C(CCSC)N2CCC3(CC2)C(=O)NCN3c2ccccc2)cc1 (centres undefined) | . | ? | . | -16 | -12%
c1ccc(C(OCCN2CCN(c3ncccn3)CC2)c2ccccc2)cc1 | . | i | -8% | -76* | 0%
CC[N@+]1(C)CCC[C@@H](OC(=O)C(O)(c2ccccc2)c2ccccc2)C1 | . | i | . | . | .
